Results on 38 sequences are retold here after the OligoGym collection.
Also: reference of the scale not given here.

The target in one experiment is NDE1. Briefly: pooled miR-30 sensor sort-seq; sequence = guide strand. Conditions: shRNA.
Sequence TTCAGCTTCATATTCTCGGCTT displayed a sensor-assay potency score (higher = more potent) of 0.137.
TCTGTTTGTAGGTCATCGCCAG displayed a sensor-assay potency score (higher = more potent) of -0.347.
TTCAATTTGTTGCAGCTGCGTC returned a sensor-assay potency score (higher = more potent) of -0.561.
The same measure, in the same setting: in the case of TCTCTGAACAGATTCCAGGAGA it was -0.696; in that of TCTTCGAGAGACATGATCGTGG, -0.394.
TTTTCGGACAGGAGGTCTCTGT returned a sensor-assay potency score (higher = more potent) of -0.635.
TTTGCTTGCTCCAGCTCTCTGA: the sensor-assay potency score (higher = more potent) is -0.321.
TTGATTTGGACAACCAGCGGCA had a sensor-assay potency score (higher = more potent) of -0.226.
Sequence TTGCTTGCTCCAGCTCTCTGAT registered a sensor-assay potency score (higher = more potent) of -1.21.
In turn, TTAAACTTGAGCTGGGTCCTCG returned a sensor-assay potency score (higher = more potent) of -0.477.
Consider TTCTCGGAGTTCCTCTTGCGTA, for which the sensor-assay potency score (higher = more potent) is -1.4.

A further experiment deals with NDUFA7. The description is as above. As to conditions: shRNA.
Sequence TCTCAGTGGCAGCTACAGCAGA came in with a sensor-assay potency score (higher = more potent) of -0.927.
Turning to TTGTTGGAGAGCTTGTGGCTAG, the sensor-assay potency score (higher = more potent) is -0.163.
Regarding TTGTGGCTAGGACCCACAGGGA, the sensor-assay potency score (higher = more potent) is -1.83.
Turning to AGGAGCTGGAGTCACCGCCTTC, the sensor-assay potency score (higher = more potent) is -1.6.
Take TACAGCAGAGCTCTCTGCTGGC: the sensor-assay potency score (higher = more potent) was -0.355.
The sequence TAGCGTAGCTGCAGCTTCCCCT gave a sensor-assay potency score (higher = more potent) of -0.864.
The same measure, in the same setting: as for TTCGCTTGGAGATCTCCTGGTA, the figure is 0.453; as for TAAAACTAGAAGTGATACCTGA, 0.222; as for ATTGTTGGAGAGCTTGTGGCTA, -0.402.
AATTAGGTCACATTCTCCCTGG had a sensor-assay potency score (higher = more potent) of -0.0171.
Same read-out and setting: as for TCTCCTGGTAGCGTAGCTGCAG, the figure is -1.09; as for TCGCTTGGAGATCTCCTGGTAG, -0.223.

Another experiment concerns the target NDUFA9. Described as above. Conditions: shRNA.
For the sequence TGTGTTGTACTACTCGTCGGAT, the sensor-assay potency score (higher = more potent) is -0.517.
In turn, TTAAGGAATCTATCCTCTCTTC came in with a sensor-assay potency score (higher = more potent) of -0.535.
In the case of TGACTGAGGAACGTCCACCTTT, the sensor-assay potency score (higher = more potent) is -0.755.
Regarding TTCAACTCCAGCTTCCTTGGAC, the sensor-assay potency score (higher = more potent) came to 0.368.
TTATTTCAAAGACTCTTGCTAC showed a sensor-assay potency score (higher = more potent) of -0.0759.
On to TTGCTGTGTTGTACTACTCGTC, for which the sensor-assay potency score (higher = more potent) was -0.266.
As to TAGAATCTTTATCTCTCGCGTC, the sensor-assay potency score (higher = more potent) is -0.0518.
Still for that read-out and setting: in the case of TTAACTGCATTAACAATTCCTT it was -0.73; in that of TTTAACTGTCTTCCAGCCCAAG, -1.24.
With TACTTTCTCTCCAACAGCCTTA, the sensor-assay potency score (higher = more potent) stood at 0.0635.
For TATAGGACCAAACCGATGCATA, the sensor-assay potency score (higher = more potent) is -1.43.
TTGATGACCACATTGCTGTGTT displayed a sensor-assay potency score (higher = more potent) of 0.542.

The target of a further experiment is NDUFAB1. Described as above. Conditions: shRNA.
Take TACGTAAAGAACACGGTCCTGG: the sensor-assay potency score (higher = more potent) is 0.0334.
The sequence AAGTCCATCAGAATCACTCTGT yielded a sensor-assay potency score (higher = more potent) of 0.545.
Take TGTAACTCTACCAGGAACCTGC: the sensor-assay potency score (higher = more potent) worked out at 0.262.
